In PubChem BioAssay (Tox21):
Inconclusive results are not listed. The source made the active and inactive calls. Unless noted, calls follow the shape of the full dose curve.

What was measured:
[1] = Nuclear factor erythroid 2-related factor 2/antioxidant responsive element (Nrf2/ARE) small molecule agonists: qHTS cell viability counter screen in human keratinocytes (AID 1919968; active = well fitted curve in the direction sought with a large enough effect in the repeat runs; an effect the other way counts as inactive or inconclusive; also: nearly all actives have a fitted effect of over 55% in size; also: potency is read from the fitted curve at half-maximal effect)
Outline: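 KeratinoSens cells (HaCaT keratinocytes stably carrying an ARE-luciferase reporter) were seeded at 1,500 cells/well and rested 5 h at 37 C/5% CO2. They were then exposed to compounds in DMSO for 23 h. Viability was read by CellTiter-Fluor fluorescence after 1 h.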

[2] = biological target: Gonadotropin-releasing hormone receptor (Homo sapiens) (UniProt P30968); experiment: Human gonadotropin-releasing hormone receptor (GnRHR) small molecule agonists, calcium flux assay in GnRHR-HEK293 cells (AID 1920063); also: nearly all actives have a fitted effect of over 35% in size
Outline: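 HEK293 cells stably expressing human GnRHR were plated 18 h at 37 °C, loaded with calcium dye 1 h at 37 °C, then given compound in agonist mode; fluorescence (Ex/Em 480/540) read kinetically for 3 min at 1 s intervals.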

[3] = biological target: KiSS-1 receptor (Homo sapiens) (UniProt Q969F8); experiment: Human kisspeptin (KISS1R) small molecule agonists, calcium flux assay in KISS1R-HEK293 cells (AID 1920064; active = well fitted curve in the direction sought with a large enough effect in the repeat runs; an effect the other way counts as inactive or inconclusive)
Outline: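 HEK293 cells stably expressing human KISS1R were plated 18 h at 37 °C, loaded with calcium dye for 1 h at 37 °C, then given compound by pin tool. Fluorescence (Ex/Em 480/540) was read kinetically for 3 min.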

[4] = G protein-coupled receptor (GPCR) small molecule agonists, calcium flux assay: HEK293 wild type cell line counter screen (AID 1920065)
Outline: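 Cells were plated and cultured 18 h at 37 C/5% CO2, then loaded with calcium dye for 1 h at 37 C. Compounds in DMSO were pin-transferred in agonist mode, and fluorescence (Ex/Em 480/540) was read kinetically for 3 min at 1 s intervals.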

[5] = p53 small molecule agonists, cell-based qHTS assay with human liver microsomes (AID 1963577);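 also: p53 response element beta-lactamase reporter cells with liver microsomes plus NADPH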
Outline: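 Metabolically competent format: test substances, human liver microsomes and NADPH (both 0.5 mg/mL final) incubated with p53RE-bla cells 16 h at 37 C. Beta-lactamase reporter signal then quantified by fluorescence.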

[6] = p53 small molecule agonists, cell-based qHTS assay with rat liver microsomes (AID 1963578)
Outline: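 Each plate received p53RE-bla cells, then compound, then rat liver microsomes and NADPH (both 0.5 mg/mL final). Plates were held 16 h at 37 C, and beta-lactamase activity was detected with LiveBLAzer over 2 h.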

[7] = p53 small molecule agonists, cell-based qHTS assay with human liver microsomes: qHTS cell viability counter screen (AID 1963579); also: nearly all actives have a fitted effect of over 45% in size; also: potency is read from the fitted curve at half-maximal effect
Outline: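 Tox21 library compounds, delivered from DMSO stocks, were tested on p53RE-bla cells together with 0.5 mg/mL human liver microsomes and 0.5 mg/mL NADPH (final) over 16 h at 37 C; CellTiter-Glo luminescence served as the cytotoxicity measure.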

[8] = biological target: 5-hydroxytryptamine receptor 2A (Homo sapiens) (UniProt P28223); experiment: 5-hydroxytryptamine receptor 2A (HTR2A) small molecule agonists, cell-based qHTS assay (AID 1963587); also: nearly all actives have a fitted effect of over 30% in size; also: potency is read from the fitted curve at half-maximal effect
Outline: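 HTR2A-CHO cells, plated 18 h at 37 C/5% CO2, dye-loaded 1 h at 37 C; compounds in DMSO added by pin tool (agonist mode). Intracellular calcium flux read as kinetic fluorescence on FDSS over 2 min at 1 s intervals.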

[9] = biological target: Muscarinic acetylcholine receptor M1 (Homo sapiens) (UniProt P11229); experiment: Cholinergic receptor muscarinic 1 (CHRM1) small molecule antagonists, cell-based qHTS assay (AID 1963588); also: nearly all actives have a fitted effect of over 40% in size
Outline: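 CHRM1-CHO calcium-flux assay, antagonist mode. Cells were seeded 18 h, dye-loaded 1 h at 37 C and given compound for 5 min at RT, then acetylcholine was added at 50nM. FDSS fluorescence was read 3 min; 15 concentrations, three runs.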

[10] = biological target: Beta-2 adrenergic receptor (Homo sapiens) (UniProt P07550); experiment: Adrenergic beta2 receptor (ADRB2) small molecule antagonists, cell-based qHTS assay (AID 1963592); also: series mostly up to about 92 µM; nearly all actives have a fitted effect of over 50% in size
Outline: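 Cells (CHO, stable ADRB2 overexpression) incubated 18-20hr at 37C; compounds added from DMSO; agonist mix (1nM isoproterenol, 100uM IBMX, 25uM Ro-20-1724) added; 0.5hr RT; d2-cAMP and anti-cAMP-cryptate added; 1hr RT; 665/615 nm read.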

[11] = p53 small molecule agonists, cell-based qHTS assay: qHTS cell viability counter screen (AID 1963581); also: nearly all actives have a fitted effect of over 45% in size
Outline: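 p53RE-bla HCT-116 cells were exposed to compounds for 16 h at 37 C; after the beta-lactamase FRET read in the same wells, CellTiter-Glo was added and luminescence (intracellular ATP) read after 30 min at room temperature.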

[12] = p53 small molecule agonists, cell-based qHTS assay (AID 1963582; active = well fitted activation curve with a large enough effect in the signal ratio in the repeat runs, not every such curve was filed as active; the % refers to the signal ratio)
Outline: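 p53RE-bla beta-lactamase reporter cells rested 5 h at 37 C/5% CO2, then received compounds in DMSO by pin transfer and were incubated 16 h at 37 C. LiveBLAzer B/G FRET substrate was loaded for 2 h at room temperature before fluorescence reading.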

[13] = biological target: Beta-2 adrenergic receptor (Homo sapiens) (UniProt P07550); experiment: Adrenergic beta2 receptor (ADRB2) small molecule agonists, cell-based qHTS assay (AID 1963593);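 also: CHO cells stably overexpressing human ADRB2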
Outline: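 CHO cells stably over-expressing ADRB2 were plated overnight at 37C, then dosed with compounds plus a stimulation mix containing 100uM IBMX and 25uM Ro-20-1724 for 0.5hr at room temperature. cAMP was measured by HTRF competition, 1hr.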

[14] = biological target: D(2) dopamine receptor (Homo sapiens) (UniProt P14416); experiment: Dopamine D2 receptor (DRD2) small molecule antagonists, cell-based qHTS assay (AID 1963595; active = well fitted inhibition curve with a large enough effect in the signal ratio in the repeat runs, with a control signal flat; the % refers to the signal ratio; also: potency is read from the fitted curve at half-maximal effect)
Outline: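 Human DRD2 antagonist qHTS measuring cAMP by HTRF. The cells are exposed to compound for 10 min, then to NKH477 (200 nM) and quinpirole (12 nM) for 30 min at RT, with Ro20-1724 (0.1 mM) present throughout.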

[15] = p53 small molecule agonists, cell-based qHTS assay with rat liver microsomes: qHTS cell viability counter screen (AID 1963580); also: nearly all actives have a fitted effect of over 45% in size; also: potency is read from the fitted curve at half-maximal effect
Outline: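 p53RE-bla HCT-116 cells (4,000/well) rested 5 h at 37 C, then given Tox21 compounds in DMSO with rat liver microsomes (0.5 mg/mL final) plus NADPH (0.5 mg/mL final) for 16 h at 37 C. Viability read by CellTiter-Glo luminescence after 30 min at room temperature.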

[16] = biological target: D(2) dopamine receptor (Homo sapiens) (UniProt P14416); experiment: Dopamine D2 receptor (DRD2) small molecule agonists, cell-based qHTS assay (AID 1963594); also: nearly all actives have a fitted effect of over 35% in size
Outline: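 HEK293 cells stably expressing DRD2 were cultured 24 h at 37 C, then given Ro20-1724 (0.1 mM final) and compounds for 10 min at room temperature. NKH477 (200nM) was then added for 30 min. cAMP was read by HTRF.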

[17] = biological target: 5-hydroxytryptamine receptor 2A (Homo sapiens) (UniProt P28223); experiment: 5-hydroxytryptamine receptor 2A (HTR2A) small molecule antagonists, cell-based qHTS assay (AID 1963586); also: nearly all actives have a fitted effect of over 45% in size
Outline: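 Antagonist-mode intracellular calcium assay: DOI (4 nM) added after 5 min compound pre-incubation at room temperature to dye-loaded HTR2A-CHO cells. Fluorescence followed for 3 min, sampled every second.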

[18] = cAMP Responsive Elements (CRE) small molecule agonists, cell-based qHTS assay (AID 1963590)
Outline: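 CRE-bla HEK 293T cells in DMEM with 10% dialyzed FBS, NEAA, pyruvate and 25 mM HEPES were plated 18 h at 37 C/5% CO2, then exposed to compounds in DMSO for 3 h before LiveBLAzer B/G FRET substrate addition.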

[19] = cAMP Responsive Elements (CRE) small molecule antagonists, cell-based qHTS assay (AID 1963591; active = well fitted inhibition curve with a large enough effect in the signal ratio in the repeat runs, not every such curve was filed as active; the % refers to the signal ratio)
Outline: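 CRE-bla HEK293T cells were plated 18 h at 37 °C/5% CO2, pinned with compound in DMSO, then stimulated with NKH477 at 0.25 uM final for 3 h. LiveBLAzer B/G FRET substrate was added and plates incubated 2 h at room temperature.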

[20] = biological target: Muscarinic acetylcholine receptor M1 (Homo sapiens) (UniProt P11229); experiment: Cholinergic receptor muscarinic 1 (CHRM1) small molecule agonists, cell-based qHTS assay (AID 1963589); also: nearly all actives have a fitted effect of over 35% in size
Outline: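 CHO cells stably expressing human CHRM1, seeded 18 h at 37 C/5% CO2, dye-loaded 1 h at 37 C, then given compound in agonist mode; intracellular calcium fluorescence read kinetically at 1 s intervals. Fifteen concentrations, three independent runs.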

Measured: Potency

Chain of Gonadotropin-releasing hormone receptor (Homo sapiens) (P30968 whole entry, looked up): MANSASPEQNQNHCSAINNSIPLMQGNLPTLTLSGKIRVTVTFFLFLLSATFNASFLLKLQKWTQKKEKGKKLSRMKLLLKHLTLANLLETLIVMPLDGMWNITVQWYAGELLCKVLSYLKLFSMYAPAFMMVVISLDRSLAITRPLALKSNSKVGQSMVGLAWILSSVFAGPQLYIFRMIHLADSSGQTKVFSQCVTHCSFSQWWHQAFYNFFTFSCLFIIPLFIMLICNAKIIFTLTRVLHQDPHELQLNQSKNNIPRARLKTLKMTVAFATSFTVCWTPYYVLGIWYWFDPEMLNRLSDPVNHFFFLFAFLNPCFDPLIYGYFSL
Chain of Muscarinic acetylcholine receptor M1 (Homo sapiens) (P11229 whole entry, looked up): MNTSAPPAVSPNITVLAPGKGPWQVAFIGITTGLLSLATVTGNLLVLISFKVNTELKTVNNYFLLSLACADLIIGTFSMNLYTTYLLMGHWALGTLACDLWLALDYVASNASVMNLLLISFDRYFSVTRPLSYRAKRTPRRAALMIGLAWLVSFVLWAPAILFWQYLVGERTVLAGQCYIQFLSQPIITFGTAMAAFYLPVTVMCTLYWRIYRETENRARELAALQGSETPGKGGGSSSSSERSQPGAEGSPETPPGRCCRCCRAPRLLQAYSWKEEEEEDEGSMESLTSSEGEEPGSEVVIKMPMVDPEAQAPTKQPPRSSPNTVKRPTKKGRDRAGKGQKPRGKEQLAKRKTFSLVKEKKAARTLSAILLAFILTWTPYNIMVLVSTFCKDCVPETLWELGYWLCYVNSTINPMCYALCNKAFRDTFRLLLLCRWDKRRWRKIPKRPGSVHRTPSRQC
Chain of Beta-2 adrenergic receptor (Homo sapiens) (P07550 whole entry, looked up): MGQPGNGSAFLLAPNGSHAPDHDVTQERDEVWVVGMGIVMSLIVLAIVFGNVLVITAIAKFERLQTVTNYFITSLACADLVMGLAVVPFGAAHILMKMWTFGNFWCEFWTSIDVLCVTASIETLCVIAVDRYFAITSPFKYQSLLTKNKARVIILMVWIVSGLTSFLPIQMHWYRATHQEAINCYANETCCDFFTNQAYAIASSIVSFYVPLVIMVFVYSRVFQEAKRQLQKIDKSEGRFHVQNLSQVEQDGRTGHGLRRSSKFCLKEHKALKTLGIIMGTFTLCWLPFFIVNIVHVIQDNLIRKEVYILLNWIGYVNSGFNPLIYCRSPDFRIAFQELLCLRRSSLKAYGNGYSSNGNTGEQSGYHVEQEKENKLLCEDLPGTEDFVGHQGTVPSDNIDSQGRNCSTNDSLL
Chain of KiSS-1 receptor (Homo sapiens) (Q969F8 whole entry, looked up): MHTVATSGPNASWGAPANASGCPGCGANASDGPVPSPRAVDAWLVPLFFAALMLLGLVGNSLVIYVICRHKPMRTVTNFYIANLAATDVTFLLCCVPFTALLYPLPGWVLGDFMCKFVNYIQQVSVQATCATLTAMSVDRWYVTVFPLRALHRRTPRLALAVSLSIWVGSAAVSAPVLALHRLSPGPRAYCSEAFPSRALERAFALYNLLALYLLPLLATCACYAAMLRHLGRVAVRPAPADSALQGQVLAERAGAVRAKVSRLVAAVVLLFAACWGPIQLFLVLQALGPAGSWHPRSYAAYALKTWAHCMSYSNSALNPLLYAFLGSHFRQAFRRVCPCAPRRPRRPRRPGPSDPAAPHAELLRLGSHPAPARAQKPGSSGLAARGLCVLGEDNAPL
Chain of 5-hydroxytryptamine receptor 2A (Homo sapiens) (P28223 whole entry, looked up): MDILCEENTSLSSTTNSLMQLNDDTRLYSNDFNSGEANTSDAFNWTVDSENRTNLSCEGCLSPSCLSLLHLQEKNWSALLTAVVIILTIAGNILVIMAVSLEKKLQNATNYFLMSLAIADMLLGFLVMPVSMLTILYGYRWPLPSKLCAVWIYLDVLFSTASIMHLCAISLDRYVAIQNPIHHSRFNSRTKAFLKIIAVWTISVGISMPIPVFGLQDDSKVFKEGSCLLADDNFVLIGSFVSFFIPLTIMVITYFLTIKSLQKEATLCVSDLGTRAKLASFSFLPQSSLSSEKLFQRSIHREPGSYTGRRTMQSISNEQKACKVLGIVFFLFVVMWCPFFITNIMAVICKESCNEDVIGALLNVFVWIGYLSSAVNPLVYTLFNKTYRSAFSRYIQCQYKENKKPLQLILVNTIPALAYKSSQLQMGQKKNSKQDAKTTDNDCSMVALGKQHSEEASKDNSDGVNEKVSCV
Chain of D(2) dopamine receptor (Homo sapiens) (P14416 whole entry, looked up): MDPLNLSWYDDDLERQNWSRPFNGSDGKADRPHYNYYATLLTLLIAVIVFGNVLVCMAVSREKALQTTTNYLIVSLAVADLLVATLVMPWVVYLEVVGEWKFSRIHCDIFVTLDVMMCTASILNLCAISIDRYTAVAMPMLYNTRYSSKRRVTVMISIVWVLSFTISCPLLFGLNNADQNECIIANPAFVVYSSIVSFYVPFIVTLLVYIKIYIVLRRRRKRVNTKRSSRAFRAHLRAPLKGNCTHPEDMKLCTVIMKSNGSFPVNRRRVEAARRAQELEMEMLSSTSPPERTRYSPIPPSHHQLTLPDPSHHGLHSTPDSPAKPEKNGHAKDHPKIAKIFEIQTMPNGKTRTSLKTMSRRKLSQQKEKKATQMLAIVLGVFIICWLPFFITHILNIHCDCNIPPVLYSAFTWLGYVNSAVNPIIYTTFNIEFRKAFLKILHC

CCCCN1C(=O)[C@@H]([C@H](O)C2CCCCC2)NC(=O)C12CCN(Cc1ccc(Oc3ccc(C(=O)O)cc3)cc1)CC2
active: [8] 24.5 µM
inactive: [1] | [2] | [3] | [4] | [5] | [6] | [7] | [9] | [10]

CCc1ccc2c(c1)C(=O)c1ccccc1C2=O
not listed: [10] | [15] | [16] | [17] | [18] | [19] | [20]
inactive: all other assays above

CN(C)CCCN1c2ccccc2Sc2ccc(Cl)cc21
inactive: [2] | [3] | [4] | [5] | [6] | [7] | [15] | [16]
active: [1] 54.5 µM

CC(=O)OC(C)OC(C)=O
not listed: [9] | [13] | [15] | [20]
inactive: all other assays above

CCOC(=O)CC(=O)C(=O)OCC
not listed: [11] | [13] | [14] | [15]
inactive: all other assays above

NCCN1CCOCC1
not listed: [7] | [9] | [13] | [18]
inactive: all other assays above

N/C(=N\N=C\c1ccc(Cl)cc1)N/N=C/c1ccc(Cl)cc1
active: [1] 26.6 µM
not listed: [14] | [15] | [18] | [19]
inactive: all other assays above

CN(C)CCCN1c2ccccc2CCc2ccc(Cl)cc21
active: [1] 61.1 µM
not listed: [7] | [8] | [9] | [12] | [14] | [17] | [20]
inactive: all other assays above

CCCCCCCCCCCCCCCBr
not listed: [8] | [13] | [15]
inactive: all other assays above

CCCCCCCCCC(C)C=O (stereo not given)
not listed: [7] | [11] | [12] | [13] | [18]
inactive: all other assays above

O=C(Nc1ccc(C(=O)O)c(O)c1)c1ccccc1
not listed: [7] | [17] | [19]
inactive: all other assays above

C/C=C1\[C@H]2C=C(C)C[C@]1(N)c1ccc(=O)[nH]c1C2
not listed: [8] | [9] | [15] | [17] | [19] | [20]
inactive: all other assays above

CCc1oc2ccccc2c1C(=O)c1cc(I)c(O)c(I)c1
active: [1] 5.96 µM
not listed: [7] | [12] | [17]
inactive: all other assays above

COCCOC[C@H](CC1(C(=O)NC2CCC(C(=O)O)CC2)CCCC1)C(=O)Oc1ccc2c(c1)CCC2 (stereo not given in full)
not listed: [8] | [9] | [13] | [15] | [19]
inactive: all other assays above

C=C[Si]1(C)O[Si](C)(C=C)O[Si](C)(C=C)O[Si](C)(C=C)O1 (stereo not given)
not listed: [7] | [8] | [10] | [13]
inactive: all other assays above

COc1cc(C(=O)NC2CCN(C)CC2)ccc1Nc1ncc2c(n1)N(C1CCCC1)CC(F)(F)C(=O)N2C
inactive: [2] | [3] | [4] | [5] | [6] | [8] | [10] | [13] | [16]
active: [1] 28.1 µM | [7] 16.7 µM | [15] 37.4 µM | [14] 49.9 µM

CC(=O)c1c(C)c([N+](=O)[O-])c(C(C)(C)C)c([N+](=O)[O-])c1C
not listed: [7] | [18]
inactive: all other assays above

CCCCCCOC(=O)c1ccccc1
not listed: [8] | [11] | [12] | [13] | [17] | [19]
inactive: all other assays above
